# Measurements published in PubChem BioAssay (NCI).
# Values joined by “and” are separate entries in the source; they are usually repeats but may differ in a detail not shown here. Identical values can stand only once. About 79,000 compounds went through this panel and 15% of them were active in at least one assay; those are over-represented in the sample as a whole. Where a structure was tested more than once in an assay, its records may differ in their call. Active and inactive are the calls of the source. Cut-off read from the data, not from the text of the source: active = growth inhibition above about 70%; inactive = the rest.
# Experiments:
# [1] = NCI Yeast Anticancer Drug Screen. Data for the rad50 strain (AID 155);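 note: 0% = growth of vehicle-only cultures of the same strain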; details: S. cerevisiae rad50 strain growth inhibition, stronger effect = higher value
# In short: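 Growth of the mutant yeast was measured after compound exposure and referenced to vehicle-treated cultures.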
# [2] = NCI Yeast Anticancer Drug Screen. Data for the mec2-1 strain (AID 157); details: S. cerevisiae mec2-1 strain, stronger effect = higher value
# In short: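 Cells of the genetically defined mec2-1 yeast strain are incubated with test compound. Inhibition of growth is calculated against vehicle-treated controls.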
# [3] = NCI Yeast Anticancer Drug Screen. Data for the sgs1 mgt1 strain (AID 161);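 note: 0% = growth of cultures given vehicle only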; details: S. cerevisiae sgs1 mgt1 strain, stronger effect = higher value
# In short: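 Genetically altered yeast, compound exposure, growth inhibition relative to vehicle.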
# [4] = NCI Yeast Anticancer Drug Screen. Data for the cln2 rad14 strain (AID 165);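 note: 0% = growth equal to vehicle treated cultures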; details: S. cerevisiae cln2 rad14 strain, stronger effect = higher value
# In short: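 The screen exposed genetically defined yeast (cln2 rad14) to test compounds and scored growth inhibition relative to vehicle-treated controls.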
# [5] = NCI Yeast Anticancer Drug Screen. Data for the bub3 strain (AID 167); details: S. cerevisiae bub3 mutant strain, stronger effect = higher value
# In short: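 Whole-cell yeast assay. The mutant strain was incubated with compounds, and growth inhibition was determined by comparison with vehicle-treated cells.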
# [6] = NCI Yeast Anticancer Drug Screen. Data for the mlh1 rad18 strain (AID 175); details: S. cerevisiae mlh1 rad18 strain growth inhibition, stronger effect = higher value
# In short: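 Compound-treated yeast growth, normalised to vehicle controls. Strain bears defined DNA repair mutations.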
# [7] = at 5.0 µM (retest, dose inferred, filed as 0.5)
# [8] = at 50.0 µM (retest, dose inferred, filed as 5.0)
Compound,"growth inhibition [1, 7]","growth inhibition [1, 8]",growth inhibition ([1]; at 50.0 µM),"growth inhibition [2, 7]","growth inhibition [2, 8]",growth inhibition ([2]; at 50.0 µM),"growth inhibition [3, 7]","growth inhibition [3, 8]",growth inhibition ([3]; at 50.0 µM),"growth inhibition [4, 7]","growth inhibition [4, 8]",growth inhibition ([4]; at 50.0 µM),"growth inhibition [5, 7]","growth inhibition [5, 8]",growth inhibition ([5]; at 50.0 µM),"growth inhibition [6, 7]","growth inhibition [6, 8]",growth inhibition ([6]; at 50.0 µM)
COc1cc(NCCCCCCC2CCCCN2)c2ncccc2c1 (stereo not drawn),0% (inactive) and 4% (inactive),81% (active) and 71% (active),50.5% (inactive) and 85.7% (active),-1% (inactive),47% (inactive) and 23% (inactive),49.2% (inactive) and 45.4% (inactive),-7% (inactive) and 0% (inactive),71% (active) and 81% (active),40.6% (inactive) and 88% (active),5% (inactive) and 3% (inactive),27% (inactive) and 61% (inactive),14.1% (inactive) and 11.3% (inactive),1% (inactive) and 4% (inactive),54% (inactive) and 37% (inactive),53.4% (inactive) and 71.5% (active),3% (inactive) and 2% (inactive),89% (active) and 78% (active),61% (inactive) and 94.5% (active)
CC1(c2ccccc2)c2ccccc2N(c2ccccc2)C(=O)C1O (stereo not drawn),98% (active),100% (active),-2.35% (inactive) and 99.5% (active),98% (active),100% (active),7.75% (inactive) and 99.7% (active),97% (active),99% (active),8.35% (inactive) and 99.6% (active),96% (active),99% (active),1.8% (inactive) and 99.2% (active),97% (active),99% (active),-0.35% (inactive) and 99.7% (active),98% (active),99% (active),10.2% (inactive) and 99.4% (active)
O[Si](c1ccccc1)(c1ccccc1)c1ccccc1.O[Si](c1ccccc1)(c1ccccc1)c1ccccc1.O[Si](c1ccccc1)(c1ccccc1)c1ccccc1.[O]=[V],58% (inactive),64% (inactive),62.1% (inactive),37% (inactive),50% (inactive),67% (inactive),46% (inactive),58% (inactive),70.3% (active),15% (inactive),31% (inactive),27.1% (inactive),63% (inactive),62% (inactive),43.4% (inactive),53% (inactive),58% (inactive),72.6% (active)
c1ccc(-c2conc2-c2ccccc2)cc1,-22% (inactive),95% (active),60.8% (inactive),-7% (inactive),91% (active),19.1% (inactive),9% (inactive),90% (active),31.4% (inactive),-32% (inactive),68% (inactive),-2.5% (inactive),-20% (inactive),92% (active),54% (inactive),-10% (inactive),95% (active),71.3% (active)
CCCCCCCCCCSC(=N)N,-141% (inactive) and 19% (inactive),82% (active) and 91% (active),52.9% (inactive) and 95.7% (active),-48% (inactive) and -3% (inactive),71% (active) and 86% (active),49.8% (inactive) and 89.2% (active),-54% (inactive) and 22% (inactive),90% (active) and 95% (active),52.5% (inactive) and 96.5% (active),-50% (inactive) and 8% (inactive),49% (inactive) and 62% (inactive),57.5% (inactive) and 57.2% (inactive),-47% (inactive) and 22% (inactive),84% (active) and 92% (active),52.5% (inactive) and 94.3% (active),-134% (inactive) and 1% (inactive),79% (active) and 90% (active),52% (inactive) and 92.1% (active)
CC1CP(c2ccccc2)(c2ccccc2)(c2ccccc2)OC1(C(=O)c1ccccc1)c1ccccc1 (stereo not drawn),-1% (inactive),9% (inactive),93.9% (active),8% (inactive),7% (inactive),99.3% (active),-21% (inactive),-1% (inactive),99.3% (active),-9% (inactive),2% (inactive),98.9% (active),-1% (inactive),11% (inactive),98.8% (active),-15% (inactive),29% (inactive),99.2% (active)
